Assay results taken from ChEMBL document CHEMBL1157539, “Thousands of chemical starting points for antimalarial lead identification” (Nature, 2010).
Where “and” joins values, the source holds several entries; their conditions need not be identical. Equal values may be shown once.

System: HepG2
Assay: GSK_TCMDC: Percent inhibition of human HepG2 cell line. Test compounds present at 10uM.
Format: functional

Point of comparison: `O=[N+]([O-])c1ccc(Oc2c(Cl)cc(S(=O)(=O)N3CCC(CN4CCC(c5c[nH]c6ccccc56)CC4)CC3)cc2Cl)c(Cl)c1`, Inhibition 43%. Against it:
- COc1ccccc1CC(C)NCC(O)c1cccc(Cl)c1 (centres undefined) — lower, 13%
- COc1cccc(CCNC(C)Cc2ccc(OCCCCOc3ccccc3)cc2)c1 (centres undefined) — higher, 100%
- C[C@H](Cc1ccc(OCCCCCCOc2ccccc2)cc1)NC[C@@H](O)c1cc(Br)no1.Cl — lower, 21%
- COc1ccc(OC)c(C(O)C(C)NCc2cc(Cl)ccc2O)c1.Cl (centres undefined) — lower, 11%
- COCCNCc1cccc(-c2cccc(CN(C(=O)Nc3ccccc3)C3CCN(Cc4ccccc4)CC3)c2)c1.O=C(O)C(F)(F)F — lower, 28%
- CC(C)CNCc1cccc(-c2ccccc2CN(C(=O)Nc2ccccc2)C2CCN(Cc3ccccc3)CC2)c1.O=C(O)C(F)(F)F — lower, 36%
- Cc1nc(-c2ccc(-c3ccc(C(=O)Nc4ccc5c(c4)C4(CCNCC4)CO5)cc3)c(C)c2)no1.Cl — lower, 37%
- Cc1ccc(CC(C)NCC(O)c2cccc(Br)c2)cc1 (centres undefined) — lower, 7%
- CN1CC[C@H](N(Cc2ccccc2F)c2ccc(C#N)c(Cl)c2)C1 — lower, 18%
- CC[C@H]1CN2CC[C@H]1C[C@H]2[C@@H](O)c1cc(OCCCN(C)C)nc2ccc(OC)cc12 — lower, 0%
- O=C(/C=C/c1cc(F)c(F)cc1F)N1CCC(CN2CCC(c3c[nH]c4ccccc34)CC2)CC1 — lower, 26%
- CCc1ccc(CC(C)NCC(O)c2ccccc2)cc1.O (centres undefined) — lower, 0%
- O=C1Nc2cccc3c2C1(CCCCN1CC=C(c2c[nH]c4ncccc24)CC1)CCC3 (centres undefined) — lower, 11%
- O=C(NC1CCC(N2CCC3(CC2)C(=O)NCN3c2ccccc2)CC1)c1cc2ccccc2[nH]1 (centres undefined) — lower, 0%
- C#CCN1CCC2=C(C1)c1c(O)cc(C(C)C(C)CCc3ccc(F)cc3)cc1OC2(C)C (centres undefined) — lower, 10%
- Cc1ccc(C)c(N2CCN(Cc3ccccc3O)CC2)c1 — lower, 11%
- CC(C)CNCc1cccc(-c2ccc(CN(C(=O)NC3CCCCC3)C3CCN(Cc4ccccc4)CC3)cc2)c1.O=C(O)C(F)(F)F — lower, 27%
- Cc1[nH]c2ccc([N+](=O)[O-])cc2c1C1=CCN(C)CC1 — lower, 6%
- CN(CC(=O)N1CCN(S(=O)(=O)c2cccc(Cl)c2)CC1CN1CCCC1)c1ccc(Cl)c(Cl)c1 (centres undefined) — lower, 32%
- O=C(/C=C/c1ccc2ccccc2c1)NC1CCC(CN2CCC(c3c[nH]c4ccccc34)CC2)CC1 (centres undefined) — lower, 28%
- COCC(=O)N(Cc1cccc(-c2ccc(CNCCc3ccccc3)cc2)c1)C1CCN(Cc2ccccc2)CC1.O=C(O)C(F)(F)F — higher, 44%
- CC[C@H]1CN2CCc3cc(OC)c(OC)cc3[C@@H]2C[C@@H]1C[C@H]1NCCc2c1cc(OC)c(OC)c2Br — higher, 45%
- CN1C(=O)[C@H](NC(=O)[C@@H](Cc2ccccc2)NC(=S)Nc2ccccc2)N=C(c2ccccc2)c2ccccc21 — lower, 0%
- CCC1(C)CC(CCNCc2ccccc2O)(c2ccc(C)cc2)CCO1 (centres undefined) — lower, 9%
- Cl.Cl.c1ccc2c(NCCCCCCNc3c4ccccc4nc4ccccc34)c3ccccc3nc2c1 — higher, 60%
- CCCCCc1cc(O)c2c(c1)OC(C)(C)CC2C1=CCN(Cc2ccccc2)CC1 (centres undefined) — lower, 15%
- c1ccc(C(OCCC2CCN(Cc3cccc4cccnc34)CC2)c2ccccc2)cc1 — lower, 9%
- O=C(c1cc(C(=O)NCc2ccc(Cl)cc2)c(=O)n(Cc2ccc(Cl)cc2)c1)c1cc(Cl)ccc1O — lower, 6%
- CCOC(C(=O)OCC1CCCN1C(C)C)(c1ccccc1)c1ccccc1 (centres undefined) — lower, 0%
- CC(=O)N(Cc1ccc(-c2ccc(CNCCc3ccccc3)cc2)cc1)C1CCN(Cc2ccccc2)CC1.O=C(O)C(F)(F)F — higher, 45%
- COc1cc(CC(C)NCC(O)c2cccc(C(F)(F)F)c2)ccc1OCc1ccccc1 (centres undefined) — lower, 2%
- COc1cccc(O)c1CNCC(O)c1cccc(C(F)(F)F)c1 (centres undefined) — lower, 31%
- CN1CCC(O)(c2ccc(Br)cc2)C(C(O)c2ccc(Br)cc2)C1.CS(=O)(=O)O (centres undefined) — lower, 28%
- O=C(/C=C/c1cc(C(F)(F)F)ccc1F)NC1CCC(CN2CCC(c3c[nH]c4ccccc34)CC2)CC1 (centres undefined) — lower, 5%
- O=C(c1ccccc1)C1CC1CN1CC=C(c2c[nH]c3ccccc23)CC1 (centres undefined) — lower, 4%
- O=C(/C=C/c1ccc(Cl)c(Cl)c1)NCC1CCC(N2CCC(c3c[nH]c4ccccc34)CC2)CC1 (centres undefined) — higher, 48%

With `COc1cccc(/C=C/C(=O)NC2CCC(CN3CCC(c4c[nH]c5ccccc45)CC3)CC2)c1` (centres undefined) the Inhibition was 30% and 19%.
With `CC(=O)Nc1ccc2[nH]cc(C3CCN(CC4CCC(NC(=O)/C=C/c5ccc(Cl)c(Cl)c5)CC4)CC3)c2c1` (centres undefined) the Inhibition was 10% and 18%.
